Values joined by “and” are separate entries in the source; they are usually repeats but may differ in a detail not shown here. Equal entries are not always repeated. Structures can show the parent of a compound that is named as a salt.
Legend:
Assay in all cases: thermal shift delta Tm vs DMSO control; higher = stronger stabilization (binding)
Conditions in all cases: 12.5 µM; protein concentration 2 µM
LOC_OS01G01410-cb001 = test system: LOC_OS01G01410-cb001
Summary of the method: (§1)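 Rice kinase domain constructs, made in E. coli and purified, were placed in 96-well plates at 2 μM in 19.5 μl of 100 mM potassium phosphate pH 7.5, 150 mM NaCl, 10% glycerol and 5 × SYPRO Orange, with compound in DMSO. A temperature ramp from 25°C to 95°C at 0.05°C/s was used for differential scanning fluorimetry. The melting temperature shift is a triplicate mean compared with DMSO-only protein, derived from Boltzmann fits.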

LOC_OS01G02750-cb003 = test system: LOC_OS01G02750-cb003
Summary of the method: as §1

LOC_OS01G10900-cb004 = test system: LOC_OS01G10900-cb004
Summary of the method: as §1

LOC_OS01G13800-cb001 = test system: LOC_OS01G13800-cb001
Summary of the method: as §1

LOC_OS01G14860-cb001 = test system: LOC_OS01G14860-cb001
Summary of the method: as §1

LOC_OS01G21960-cb002 = test system: LOC_OS01G21960-cb002
Summary of the method: as §1

LOC_OS01G39600-cb002 = test system: LOC_OS01G39600-cb002
Summary of the method: as §1

LOC_OS01G48390-cb002 = test system: LOC_OS01G48390-cb002
Summary of the method: as §1

LOC_OS01G51400-cb002 = test system: LOC_OS01G51400-cb002
Summary of the method: as §1

LOC_OS01G52050-cb004 = test system: T1, LOC_OS01G52050-cb004
T1 sequence (whole entry): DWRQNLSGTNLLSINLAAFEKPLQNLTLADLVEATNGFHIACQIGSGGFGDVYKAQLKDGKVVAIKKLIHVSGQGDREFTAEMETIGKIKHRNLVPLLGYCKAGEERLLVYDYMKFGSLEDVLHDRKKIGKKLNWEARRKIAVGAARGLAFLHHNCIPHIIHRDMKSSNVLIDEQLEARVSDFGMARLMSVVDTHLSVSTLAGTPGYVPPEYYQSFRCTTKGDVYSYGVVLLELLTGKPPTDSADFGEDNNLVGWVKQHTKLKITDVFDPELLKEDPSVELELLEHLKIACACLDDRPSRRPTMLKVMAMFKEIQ
Summary of the method: as §1
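Note: purified Escherichia coli-expressed rice kinase domain construct.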

SMILES | thermal shift delta Tm (LOC_OS01G01410-cb001) | thermal shift delta Tm (LOC_OS01G02750-cb003) | thermal shift delta Tm (LOC_OS01G10900-cb004) | thermal shift delta Tm (LOC_OS01G13800-cb001) | thermal shift delta Tm (LOC_OS01G14860-cb001) | thermal shift delta Tm (LOC_OS01G21960-cb002) | thermal shift delta Tm (LOC_OS01G39600-cb002) | thermal shift delta Tm (LOC_OS01G48390-cb002) | thermal shift delta Tm (LOC_OS01G51400-cb002) | thermal shift delta Tm (LOC_OS01G52050-cb004)
Nc1cccc(-c2cc3c(Oc4cccc(O)c4)ncnc3[nH]2)c1 | 2.64 °C | 1.81 °C | 1.53 °C | 0.59 °C | 4.88 °C | 1.92 °C | 3.68 °C | 2.32 °C | 0.45 °C | 2.13 °C
Cc1ccc(CNc2ncnc3ccc(-c4ccc(CO)o4)cc23)o1 | 0.69 °C | 1.49 °C | 0.39 °C | -0.33 °C | 0.56 °C | 0.93 °C | 0.85 °C | 0.79 °C | 0.24 °C | 1.21 °C
CNC(=O)c1cc(Oc2ccc(NC(=O)Nc3ccc(Cl)c(C(F)(F)F)c3)c(F)c2)ccn1 [Regorafenib (BAY 73-4506)] | 2.09 °C | 0.82 °C | 0.16 °C | 0.79 °C | 2.04 °C | 0.87 °C | 0.21 °C | 0.48 °C | 0.2 °C | 0.67 °C
COc1ccc(S(=O)(=O)N(C(C)=O)c2ccccc2/C=C/c2cc[n+]([O-])cc2)cc1 | -0.1 °C | 0.48 °C | 0.77 °C | 0.64 °C | 0.58 °C | 0.67 °C | -0.39 °C | 0.12 °C | -0.08 °C | 0.02 °C
C[C@H]1CNCCCN1S(=O)(=O)c1cccc2cncc(F)c12 [Ripasudil (K-115) hydrochloride dihydrate] | 0.29 °C | 1.34 °C | 0.28 °C | 1.05 °C | 0.24 °C | 0.88 °C | 0.39 °C | 0.68 °C | 0.21 °C | 0.63 °C
CCn1nc(C2CCN(C(=O)CCO)CC2)nc1-c1cnc(N)c(-c2nnc(C(C)(C)C)o2)n1 | 0.39 °C | 0.51 °C | 0.81 °C | 0.46 °C | 2.91 °C | 1.09 °C | 2.31 °C | 0.07 °C | -0.09 °C | 1.14 °C
Cc1ccc(F)c(NC(=O)Nc2ccc(-c3cccc4[nH]nc(N)c34)cc2)c1 [Linifanib (ABT-869)] | 3 °C | 3.87 °C | 1.34 °C | 0.36 °C | 2.29 °C | 1.08 °C | 2.02 °C | 4.44 °C | 0.54 °C | 6.66 °C
COc1cc2c(c(OC)c1OC)-c1c(cc3c(c1OC)OCO3)CC(C)C(C)C2 (stereo not given) [Schisandrin B (Sch B)] | 0.01 °C | -0.07 °C | 0.21 °C | -0.06 °C | 0.19 °C | 0.19 °C | -3.57 °C | 0.18 °C | 0.24 °C | -0.05 °C
O=C(Nc1c[nH]nc1-c1nc2ccc(CN3CCOCC3)cc2[nH]1)NC1CC1 | 5.91 °C | 3.78 °C | 2.15 °C | -0.38 °C | 8.12 °C | 3.45 °C | 6.02 °C | 2.89 °C | 0.42 °C | 7.67 °C
Nc1nc(N)c2nc(-c3cccc(O)c3)c(-c3cccc(O)c3)nc2n1 | 0.47 °C | 0.72 °C | 1.95 °C | 0.77 °C | 1 °C | 1.07 °C | -0.28 °C | 0.4 °C | 0.49 °C | 1.16 °C
CS(=O)(=O)c1cccc(CNc2nc(Nc3ccc4c(c3)CCC(=O)N4)ncc2C(F)(F)F)c1 | 3.58 °C | 3.6 °C | 1.39 °C | -0.34 °C | 3.83 °C | 3.04 °C | 7.76 °C | 3.42 °C | 2.2 °C | 5.18 °C
C#Cc1cccc(Nc2ncnc3cc(OCCOC)c(OCCO)cc23)c1 | 1.63 °C | 0.85 °C | 1.08 °C | 0.74 °C | 0.28 °C | 0.99 °C | 2.63 °C | 2.12 °C | 0.19 °C | 1.63 °C
C[S+]([O-])c1ccc(-c2nc(-c3ccc(F)cc3)c(-c3ccncc3)[nH]2)cc1 (stereo not given) | 1.61 °C | -0.29 °C | 0.57 °C | 0.79 °C | 2.49 °C | 1.22 °C | 0.18 °C | 0.4 °C | -0.08 °C | 0.5 °C
CCc1nc(-c2cccc(C)c2)c(-c2ccnc(NC(=O)c3ccccc3)c2)s1 | 0.24 °C | 0.26 °C | 0.38 °C | -0.71 °C | 0.27 °C | -0.03 °C | 0.93 °C | 0.28 °C | 0.2 °C | 0.24 °C
CCn1c(N)c(C(=O)NC)c(=O)c2ccc(C#CC(C)(O)COC)nc21 (stereo not given) | 0.45 °C | 0.44 °C | -0.01 °C | -0.17 °C | 0.21 °C | 0.3 °C | -1.69 °C | 0.18 °C | 0.37 °C | 0.36 °C
O=C(NC1CCNCC1)c1n[nH]cc1NC(=O)c1c(Cl)cccc1Cl | 0.79 °C and -0.04 °C | 0.32 °C and 1.46 °C | 0.21 °C and 0.72 °C | -0.01 °C and 1.05 °C | 4.91 °C and 5.53 °C | 0.86 °C and 0.55 °C | -0.04 °C and 0.17 °C | 0.25 °C and 0.54 °C | -0.23 °C and 0.38 °C | -0.1 °C and 0.56 °C
CC1(C)OCCn2c1nc1c(N3CCOCC3)nc(-c3cnc(N)nc3)nc12 | 2.4 °C | 0.54 °C | 1.05 °C | 0.07 °C | 0.3 °C | 1.06 °C | 0.85 °C | 0.14 °C | 0.12 °C | 0.62 °C
CNC(=O)c1cccc(-c2ccc3c(N4CCOC[C@@H]4C)nc(N4CCOC[C@@H]4C)nc3n2)c1 [Vistusertib (AZD2014)] | 0.53 °C | 0.19 °C | 0.09 °C | 0.05 °C | -0.13 °C | 0.23 °C | -0.58 °C | 0.24 °C | 0.26 °C | -0.25 °C
Cn1ncc(Cl)c1-c1cc(C(=O)N[C@H](CN)Cc2ccc(F)c(F)c2)oc1Cl | -0.41 °C | 1.78 °C | -0.33 °C | 1.08 °C | 0.15 °C | 1.66 °C | -0.06 °C | 1 °C | 0.44 °C | 1.06 °C
N#CC1(c2ccc(NC(=O)c3cccnc3NCc3ccncc3)cc2)CCCC1 [Apatinib] | 1.1 °C | 0.48 °C | 0.27 °C | 0.11 °C | 0.52 °C | 0.5 °C | 0.01 °C | 0.55 °C | 0.33 °C | 0.12 °C
COc1cc2ncnc(Nc3ccc(F)c(Cl)c3)c2cc1NC(=O)/C=C/CN1CCCCC1 | 1.07 °C | 1.4 °C | 1.7 °C | 0.04 °C | 0.18 °C | 1.27 °C | -0.71 °C | 0.7 °C | 0.66 °C | 0.74 °C
Cn1nccc1Nc1nccc(-c2ccn([C@H](CO)c3ccc(Cl)c(F)c3)c(=O)c2)n1 | 0.99 °C | 1.21 °C | 0.24 °C | -0.2 °C | 5 °C | 0.94 °C | 0.18 °C | 0.6 °C | 0.59 °C | 0.85 °C
COc1cc(N2CCC(N(C)C)CC2)ccc1Nc1ncc(Cl)c(Nc2ccccc2P(C)(C)=O)n1 | 0.42 °C | -0.8 °C | 0.79 °C | -0.94 °C | 0.31 °C | 1.95 °C | -6.92 °C | 0.54 °C | 0.25 °C | 3.85 °C

— the supplement of paper PMC9694430
